The text below walks through data of PubChem BioAssay (Tox21).

The structures appear in SMILES notation. Several values for one entry are separate records, joined by “and”; a condition that tells them apart may be missing. Equal entries are not always repeated. Inconclusive results are not listed. Activity calls are given as the source filed them. Unless noted, the call rests on the fitted dose curve; in most records, active means well fitted curve in the direction sought with a large enough effect in the repeat runs; inconclusive means weak or mixed curves; inactive means no such curve, though single readings can be large; an effect the other way counts as inactive or inconclusive.

A short description of experiment [1]: qHTS assay to identify small molecule antagonists of the retinoid acid receptor (RAR) signaling pathway - cell viability counter screen (AID 1159551). Further: nearly all actives have a fitted effect of over 35% in size. Further: potency means the concentration at half of the fitted maximal effect. A digest of the protocol:
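Cytotoxicity counter screen in C3RL4 cells: 6 h compound exposure with 1 uM retinol (final), viability from cellular ATP by luminescence.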
(In general: In qHTS, concentration-response curves come from the screen itself.)

A short description of experiment [2]: qHTS assay to identify small molecule agonists of the retinoic acid receptor (RAR) signaling pathway (AID 1159553). Further: potency means the concentration at half of the fitted maximal effect. A digest of the protocol: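 Agonist activity was scored in C3RL4 cells bearing a retinoic acid response element luciferase construct. Cells were treated with compounds for 6 hr at 37 C, and luciferase signal was measured as luminescence.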
Experiment [3] can be described thus: qHTS assay to identify small molecule antagonists of the estrogen related receptor (ERR) signaling pathway - cell viability counter screen (AID 1224818). Further: series mostly up to about 46 µM. The essentials: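 Cells carrying the ERR pathway reporter were seeded and incubated for 6 hours before compound addition. After a 17.5-hour exposure at 37 C, live-cell protease activity was measured by CellTiter-Fluor fluorescence following 30 minutes of incubation.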

Experiment [4] in a line: qHTS assay to identify small molecule antagonists of the estrogen related receptor (ERR) signaling pathway (AID 1224819;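 further: luminescence from an ERR-driven luciferase reporter measured with One-Glo reagent; series mostly up to about 46 µM; nearly all actives have a fitted effect of over 50% in size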). A digest of the protocol: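 Compounds dissolved in DMSO were pin-transferred onto ERR cells that had been plated 6 h earlier, and cells were then incubated 18 h at 37 C; signal was luciferase luminescence via One-Glo.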
Experiment [5] can be described thus: qHTS assay to identify small molecule agonists of the estrogen related receptor (ERR) signaling pathway (AID 1224820). The essentials:
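Cells: ERR line from NTP, 2,000/well. Pre-incubation 6 h, 37 C/5% CO2. Compound (DMSO) pin transfer, 18 h 37 C. One-Glo, 30 min RT, luminescence.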

For experiment [6], the system named is estrogen-related receptor alpha (ERRalpha) with PGC-1alpha coactivator, human. Kind of experiment: qHTS assay to identify small molecule antagonists of the estrogen related receptor signaling pathway with the pleiotropic PPARgamma coactivator (PGC) (AID 1224821; calls by dose curve;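 further: series mostly up to about 46 µM; lower luminescence signal means antagonism of PGC/ERR signalling; nearly all actives have a fitted effect of over 50% in size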). The essentials: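 Luminescent read-out (One-Glo, 30 min at room temperature) following 18 h treatment of PGC/ERR cells at 37 C with compounds delivered in DMSO. Cells had settled 6 h at 37 C/5% CO2 before dosing.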

A short description of experiment [7]: qHTS assay to identify small molecule antagonists of the estrogen related receptor signaling pathway with the pleiotropic PPARgamma coactivator (PGC) cell viability counter screen (AID 1224822;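 further: series mostly up to about 46 µM; viability read after 17.5 h compound exposure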). A digest of the protocol:
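Seed PGC/ERR cells (2,000/well); incubate 6 h at 37 C/5% CO2; pin-transfer compounds in DMSO; incubate 17.5 h at 37 C; add CellTiter-Fluor; after 30 min read fluorescence.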

A short description of experiment [8]: qHTS assay to identify small molecule agonists of the estrogen related receptor signaling pathway with the pleiotropic PPARgamma coactivator (PGC) (AID 1224823). A digest of the protocol: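 Steps: plate PGC/ERR cells at 2,000 cells/well; incubate 6 h, 37 C/5% CO2; pin-transfer compounds (DMSO); incubate 18 h, 37 C; add One-Glo; 30 min RT; read luminescence.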

A short description of experiment [9]: qHTS assay to identify small molecule antagonists of the estrogen related receptor (ERR) signaling pathway from Tox21 library - cell viability counter screen (AID 1224834). Further: nearly all actives have a fitted effect of over 30% in size. Further: potency means the concentration at half of the fitted maximal effect. A digest of the protocol: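 Cytotoxicity of test substances is gauged in the same ERR cells used for the antagonist screen, after 17.5 h of compound treatment at 37 C, by CellTiter-Fluor fluorescence measured after 30 min.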

A short description of experiment [10]: qHTS assay to identify small molecule antagonists of the retinoic acid receptor (RAR) signaling pathway (AID 1159552; further: nearly all actives have a fitted effect of over 50% in size). The essentials: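 Readout: luciferase luminescence, 30 min post-reagent at RT. Setup: C3RL4 RARE reporter cells, compounds plus retinol 1 uM final, 6 hr incubation at 37 C and 5% CO2.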

For the molecule `COc1ccc2c(c1)c(CC(=O)O)c(C)n2C(=O)c1ccc(Cl)cc1`, the Potency result in experiment [1], in experiment [2], in experiment [4], in experiment [7] and in [9] was “inactive” throughout. In addition, the outcome in [3], in experiment [5], in experiment [6] and in [8] was inactive.
Take `Oc1ccccc1`: the Potency result in experiment [1], in experiment [2] and in [9] was “inactive” each time.
In the case of `CC1(C)O[C@@H]2C[C@H]3[C@@H]4CCC5=CC(=O)C=C[C@]5(C)[C@@]4(F)[C@@H](O)C[C@]3(C)[C@]2(C(=O)CO)O1`, the Potency entry in [1], in experiment [2] and in experiment [9] was “inactive” throughout.
For the molecule `Nc1ccc(O)c([N+](=O)[O-])c1`, the Potency result in experiment [1], in experiment [10], in experiment [4] and in experiment [7] was “inactive” each time. The result in experiment [6] and in [8] was inactive. The Potency in [9] is 21.7 µM (active).
As for `O=C1OC2(c3ccccc31)c1cc(Br)c(O)c(Br)c1Oc1c2cc(Br)c(O)c1Br`, the Potency entry in experiment [1] and in experiment [2] was “inactive” each time. The Potency in experiment [9] was 11 µM (active) and 25 µM (active) and 26.6 µM (active).
Take `CCCc1cc(=O)[nH]c(=S)[nH]1`: the Potency result in [1], in [10], in experiment [2] and in [9] was “inactive” in each case.
For `Nc1ccc2c(c1)CN1C(=O)c3ccccc3C1=N2`, the values for the Potency in experiment [1] and in experiment [2] were 14.6 µM (active) and 0.366 µM (active), respectively.
For the molecule `C[C@](N)(Cc1ccc(O)c(O)c1)C(=O)O`, the Potency result in [1], in experiment [2], in [7] and in [9] was “inactive” each time. Also, in experiment [3], the outcome was inactive.
`CN1[C@@H]2CC(OC(=O)[C@H](CO)c3ccccc3)C[C@H]1[C@@H]1O[C@@H]12` (some centres undefined): the Potency entry in experiment [1] and in experiment [9] was “inactive” each time.
On to `CC(=O)CCC(=O)O`, for which the Potency result in experiment [1] and in experiment [9] was “inactive” throughout.
Take `COc1cccc(O)c1O`: the Potency result in [1] is “inactive”. In addition, the Potency in experiment [9] was 63.5 µM (active).
The matching figures for `Cc1ccc(S(=O)(=O)O)cc1`: “inactive” and “inactive”.
The matching figures for `OC[C@H]1O[C@H](O[C@]2(CCl)O[C@H](CCl)[C@@H](O)[C@@H]2O)[C@H](O)[C@@H](O)[C@H]1Cl`: “inactive” and “inactive”.
The like results for `CCOc1ccc(NC(C)=O)cc1` were, in that order, “inactive” and “inactive”.
In the case of `Nc1ccc(S(N)(=O)=O)cc1`, the Potency entry in [1] and in experiment [9] was “inactive” throughout.
Consider `COc1ccc(OC(F)(F)F)cc1CN[C@H]1CCCN[C@H]1c1ccccc1`, for which the Potency result in [1] is “inactive”. The Potency in experiment [9] is 54.5 µM (active).
For the molecule `CCCCCCCCCCCCCCCC[N+](C)(C)Cc1ccccc1`, the Potency in experiment [1] was 79.4 µM (active) and 62.2 µM (active) and 29.8 µM (active); in experiment [9], 63.1 µM (active) and 49.4 µM (active) and 23.7 µM (active).
As for `NS(=O)(=O)O`, the Potency result in experiment [1] and in experiment [9] was “inactive” throughout.
Regarding `O=C(O)c1ccccc1`, the Potency result in [1] and in [9] was “inactive” each time.
Regarding `COc1ccc2cc(S(=O)(=O)N[C@H](CC(=O)N[C@H](Cc3ccc(CN4[C@H](C)CCC[C@@H]4C)cc3)C(=O)N(C)C(C)C)c3ccc4c(c3)OCO4)ccc2c1`, the Potency entry in experiment [2] was “inactive”. In addition, the Potency in [9] was 51.6 µM (active).
`CC(=O)CC(c1ccccc1)c1c(O)c2ccccc2oc1=O` (centres undefined): the Potency result in [1] and in experiment [9] was “inactive” in each case.
For the molecule `F[B-](F)(F)F`, the Potency result in [1] and in experiment [9] was “inactive” each time.
Consider `CN1CCc2cccc3c2[C@H]1Cc1ccc(O)c(O)c1-3`, for which the Potency is 69.3 µM (active) in experiment [1]; 27.6 µM (active) and 22.8 µM (active) and 26.6 µM (active) in experiment [9].
As for `CN1CCC[C@H]1c1cccnc1`, the Potency entry in experiment [1] and in experiment [9] was “inactive” each time.
For the molecule `CCCCC(CC)C(=O)O` (centres undefined), the Potency entry in [1] and in [9] was “inactive” throughout.
In the case of `O=CC(=O)c1ccccc1`, the Potency entry in experiment [2] and in experiment [9] was “inactive” each time.
For the molecule `CCOC(N)=O`, the Potency result in [1] and in experiment [9] was “inactive” each time.
`NC(=O)c1cccnc1`: the Potency result in experiment [1] and in [9] was “inactive” in each case.
As for `O=C1c2c(O)cccc2Cc2cccc(O)c21`, the Potency entry in experiment [1] and in [9] was “inactive” each time.
Take `CC1(C)S[C@@H]2[C@H](NC(=O)[C@H](N)c3ccccc3)C(=O)N2[C@H]1C(=O)O`: the Potency entry in [1] and in experiment [9] was “inactive” each time.
On to `Cc1cccc(C)c1`, for which the Potency result in experiment [1] and in experiment [9] was “inactive” in each case.
As to `CCCCCCCCCCCC[N+](C)(C)Cc1ccccc1`, the Potency was 60 µM (active) and 74.5 µM (active) in [1]; 60 µM (active) and 66.4 µM (active) and 23.7 µM (active) in [9].
Consider `Cc1cc(=O)oc2cc(O)ccc12`, for which the Potency result in [1] and in [9] was “inactive” throughout.
As for `CC(O)(P(=O)(O)O)P(=O)(O)O`, the Potency result in experiment [1] and in [9] was “inactive” throughout.
Turning to `Cc1ncc([N+](=O)[O-])n1C`, the Potency result in experiment [1] and in experiment [9] was “inactive” in each case.
Consider `Nc1ccc([N+](=O)[O-])cc1O`, for which the Potency entry in experiment [2] and in experiment [7] was “inactive” in each case.
Consider `C=C1CC[C@H](O)C/C1=C\C=C1/CCC[C@]2(C)[C@@H]([C@H](C)CCCC(C)C)CC[C@@H]12`, for which the Potency result in experiment [1] is “inactive”. The Potency in [9] is 54 µM (active).
